Assay results: PubChem BioAssay (NCATS)
Records with an inconclusive call do not appear. Active and inactive are the calls of the source. Calls follow the shape of the full dose curve; tested in HEK293 reporter line.

Assays:
[1] = qHTS for Inhibitors of the Functional Ribonucleoprotein Complex (vRNP) of Lassa (LASV) Arenavirus: LASV Primary Screen - GLuc reporter signal (AID 1347082); conditions: LASV minigenome vRNP, Gaussia luciferase reporter; series mostly up to 57.5 µM; also: nearly all actives have a fitted effect of over 60% in size
[2] = qHTS for Inhibitors of the Functional Ribonucleoprotein Complex (vRNP) of Lassa (LASV) Arenavirus: Viability assay - alamar blue signal for LASV Primary Screen (AID 1347083); conditions: cell viability, alamar blue fluorescence (LASV minigenome counter-screen); series mostly up to 57.5 µM; also: nearly all actives have a fitted effect of over 80% in size
[3] = qHTS for Inhibitors of the Functional Ribonucleoprotein Complex (vRNP) of Lymphocytic Choriomeningitis Arenaviruses (LCMV): Viability assay - alamar blue signal for LCMV Primary Screen (AID 1347085); conditions: alamar blue viability counter-screen, LCMV vRNP screen cells; series mostly up to 57.5 µM; also: nearly all actives have a fitted effect of over 80% in size
% is scaled to controls: 0 for no effect and ±100 for the full control effect.

Cc1cc2nc3c(=O)[nH]c(=O)nc-3n(C[C@H](O)[C@H](O)[C@H](O)CO)c2cc1C
inactive: Potency [1] | Potency [2] | Potency [3]

NC(=S)N/N=C/c1cccnc1
inactive: Potency [1] | Potency [2] | Potency [3]

O=C(N/N=C/c1ccccc1O)c1ccncc1
inactive: Potency [1] | Potency [2] | Potency [3]

NS(=O)(=O)c1ccc(NC(=O)CCC(=O)O)cc1
inactive: Potency [1] | Potency [2] | Potency [3]

CCC1(C)CC(=O)NC1=O (stereo not drawn)
inactive: Potency [1] | Potency [2] | Potency [3]

COc1cc(NS(=O)(=O)c2ccc(N)cc2)nc(C)n1
inactive: Potency [1] | Potency [2] | Potency [3]

N[C@@H](COP(=O)(O)O)C(=O)O
inactive: Potency [1] | Potency [2] | Potency [3]

Clc1ccc2c(c1)Nc1ccccc1S2
inactive: Potency [1] | Potency [2] | Potency [3]

O=C(O)CN(CCN(CC(=O)O)CC(=O)O)CCN(CC(=O)O)CC(=O)O
inactive: Potency [1] | Potency [2] | Potency [3]

Cc1ccnc(NS(=O)(=O)c2ccc(N)cc2)n1
inactive: Potency [1] | Potency [2] | Potency [3]

CCN(CC)C(=O)/C(C#N)=C/c1cc(O)c(O)c([N+](=O)[O-])c1
inactive: Potency [1] | Potency [2] | Potency [3]

O=C(O)Cn1c(=O)n(Cc2ccc(Br)cc2F)c(=O)c2ccc(Cl)cc21
inactive: Potency [1] | Potency [2] | Potency [3]

O=C(O)CCCCCCCC(=O)O
inactive: Potency [1] | Potency [2] | Potency [3]

CCCCCCCCCCCCOCCO
inactive: Potency [1] | Potency [2] | Potency [3]

CCCCC(=O)OCC(=O)[C@H]1[C@H](C)C[C@H]2[C@@H]3C[C@H](F)C4=CC(=O)C=C[C@]4(C)[C@@]3(F)[C@@H](O)C[C@@]21C
inactive: Potency [1] | Potency [2] | Potency [3]

C[N+](C)(C)CC(O)CC(=O)[O-] (stereo not drawn)
inactive: Potency [1] | Potency [2] | Potency [3]

Oc1ccccc1-c1nnco1
inactive: Potency [1] | Potency [2] | Potency [3]

O=C1[C@@H]2[C@H]3CC[C@H](C3)[C@@H]2C(=O)N1CCCCN1CCN(c2ncccn2)CC1
inactive: Potency [1] | Potency [2] | Potency [3]

CC(N)CCCC(C)(C)O (stereo not drawn)
inactive: Potency [1] | Potency [2] | Potency [3]

CC(O)C(=O)O (stereo not drawn)
inactive: Potency [1] | Potency [2] | Potency [3]

Nc1nc(N)nc(-c2cc(Cl)ccc2Cl)n1
inactive: Potency [1] | Potency [2] | Potency [3]

COc1cc2c3cc1Oc1cc(ccc1O)C[C@@H]1c4c(cc(OC)c(O)c4Oc4ccc(cc4)C[C@@H]3N(C)CC2)CC[N+]1(C)C
inactive: Potency [1] | Potency [2] | Potency [3]

COc1ccccc1OCC1CNC(=O)O1 (stereo not drawn)
inactive: Potency [1] | Potency [2] | Potency [3]

Cc1cn([C@@H]2O[C@H](CO)[C@@H](O)[C@H]2F)c(=O)[nH]c1=O
inactive: Potency [1] | Potency [2] | Potency [3]

CC(C)(C(=O)c1cccnc1)c1cccnc1
inactive: Potency [1] | Potency [2] | Potency [3]

OCCOCCN1CCN(C2=Nc3ccccc3Sc3ccccc32)CC1
inactive: Potency [1] | Potency [2] | Potency [3]

CC(=O)c1ccc(OCC(=O)N2CCCCC2)cc1
inactive: Potency [1] | Potency [2] | Potency [3]

CO[C@]12C[C@@H](COC(=O)c3cncc(Br)c3)CN(C)[C@@H]1Cc1cn(C)c3cccc2c13
inactive: Potency [1] | Potency [2] | Potency [3]

CNCc1ccccc1
inactive: Potency [1] | Potency [2] | Potency [3]

CCCC(=O)Nc1ccc(O)c(C(C)=O)c1
inactive: Potency [1] | Potency [2] | Potency [3]

CC1CN(c2cc3c(cc2F)c(=O)c(C(=O)O)cn3-c2ccc(F)cc2F)CCN1 (stereo not drawn)
inactive: activity change, negative = inhibition [1] 7.88% [at 5.82 µM] | activity change, negative = reduced viability [2] 9.98% [at 5.82 µM] | activity change, negative = lower viability [3] 2.49% [at 5.82 µM]

NCCNCCNCCN
inactive: Potency [1] | Potency [2] | Potency [3]

O=C(O)C(S)C(S)C(=O)O (stereo not drawn)
inactive: Potency [1] | Potency [2] | Potency [3]

CCCCC(CC)CN1CN(CC(CC)CCCC)CC(C)(N)C1 (stereo not drawn)
inactive: Potency [1] | Potency [2] | Potency [3]

NCCNCCNCCNCCN
inactive: activity change, negative = inhibition [1] -3.37% [at 11.5 µM] | activity change, negative = reduced viability [2] 1.27% [at 11.5 µM] | activity change, negative = lower viability [3] 2.19% [at 11.5 µM]

O=C(CCOCCOCCOCCOCCC(=O)Nc1c(I)cc(I)c(C(=O)O)c1I)Nc1c(I)cc(I)c(C(=O)O)c1I
inactive: Potency [1] | Potency [2] | Potency [3]

CCCNC(C)C(=O)Nc1c(C)csc1C(=O)OC (stereo not drawn)
inactive: Potency [1] | Potency [2] | Potency [3]

c1ccc2sc(SSc3nc4ccccc4s3)nc2c1
inactive: Potency [1] | Potency [2] | Potency [3]

C[C@H]1C[C@H](O)c2ccsc2S1(=O)=O
inactive: Potency [1] | Potency [2] | Potency [3]

COc1ccc(O)cc1
inactive: Potency [1] | Potency [2] | Potency [3]

CC(=O)OCC[N+](C)(C)C
inactive: Potency [1] | Potency [2] | Potency [3]
